# Reference: PubChem BioAssay (EPA / NIEHS)
# Results filed as inconclusive are left out. The source made the active and inactive calls. How the source made its calls, unless noted: active means hit-call score of the fitted dose curve at least 0.9, where 1 is the maximum; inconclusive means response in the unintended direction; inactive means score below 0.9.
# Columns and labels:
# [1] = tested on: Sodium/Iodide Symporter (NIS), SLC5A5 (gene 6528); test: CPHEA_Stoker_NIS_Inhibition_RAIU: CPHEA's Radioactive Iodide Uptake (RAIU) Assay for Sodium/Iodide Symporter (NIS) Inhibition, Stoker and Laws Labs (AID 2283841)
# Outline: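 HEK293T cells stably expressing human NIS (hNIS-HEK293T-EPA) were exposed to test chemicals at 0.001–100uM (0.5% final DMSO) with 125I at a final 329pM in HBSS/10mM HEPES pH 7.4. After 2 hours at room temperature and ice-cold washes, intracellular 125I was counted as CPM and normalized to DMSO wells.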
# [2] = CPHEA_Stoker_NIS_Cytotoxicity: Cytotoxicity Assessment for CPHEA's Radioactive Iodide Uptake (RAIU) Assay for Sodium/Iodide Symporter (NIS) Inhibition, Stoker and Laws Labs (AID 2283897);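 on AC50: active means loss of ATP signal versus DMSO meaning cytotoxicity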
# Outline: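 hNIS-HEK293T-EPA human kidney cells were exposed for 2 hours at room temperature to test chemicals (0.001–100uM, 0.5% final DMSO) in HEPES-buffered HBSS, pH 7.4. Viability was read as ATP content by luciferase bioluminescence, loss of signal versus DMSO.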
# [3] = molecular target: PGR (gene 5241) (UniProt P06401); test: TOX21_PR_BLA_Followup_Antagonist_ratio: Tox21 HEK293 Progesterone Receptor (PR) Antagonism Beta-lactamase Follow-Up Assay, Ratio (AID 2283934)
# Outline: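 PR-UAS-bla HEK293T cells in medium with 2% charcoal-stripped FBS were treated with compounds plus 1 nM (final) promegestone (R5020) for 16 hr at 37C. LiveBLAzer B/G FRET substrate was then added for 2 h at room temperature; signal is cleaved/uncleaved substrate ratio versus DMSO.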
# [4] = TOX21_PR_BLA_Followup_Agonist_viability: Viability Assessment in the Tox21 HEK293 Progesterone Receptor (PR) Agonism Beta-lactamase Follow-Up Assay (AID 2283935);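 further: signal loss means lower viability so actives are cytotoxic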
# Outline: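 PR-UAS-bla HEK293T cells in 2% charcoal-stripped FBS medium, compound added after 6 hr plating, 16 hr at 37C/5% CO2. After bla FRET read, CellTiter-Glo added; luminescence read after 30 min at room temperature; signal loss marks cytotoxicity.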
# [5] = TOX21_PR_BLA_Followup_Antagonist_viability: Viability Assessment in the Tox21 HEK293 Progesterone Receptor (PR) Antagonism Beta-lactamase Follow-Up Assay (AID 2283936);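 further: hits lower the luminescence signal meaning cytotoxicity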
# Outline: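 PR-UAS-bla HEK293T cells (3,000/well, 2% charcoal-stripped FBS) given compound plus R5020 agonist, 16 h at 37C. CellTiter-Glo added after bla read, 30 min at room temperature; luminescence loss indicates cytotoxicity.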
# [6] = molecular target: PGR (gene 5241) (UniProt P06401); test: TOX21_PR_LUC_Followup_Antagonist: Tox21 HEK293 Progesterone Receptor (PR) Antagonism Luciferase Follow-Up Assay (AID 2283938);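 further: curve fitted upward as signal gain over DMSO baseline despite antagonist label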
# Outline: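 HEK293-PR-A-luc cells, 3,000/well, preincubated 5 h at 37C before compound addition in DMSO; 16 h compound exposure at 37C. ONE-Glo luciferase luminescence read after 30 min at room temperature, fitted relative to DMSO baseline.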
# [7] = TOX21_PR_LUC_Followup_Antagonist_viability: Viability Assessment in the Tox21 HEK293 Progesterone Receptor (PR) Antagonism Luciferase Follow-Up Assay (AID 2283940)
# Outline: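 HEK293-PR-A-luc cells, precultured 5 days in assay medium with 10% charcoal-stripped FBS, were seeded at 3,000 cells/well, treated with compounds in DMSO for 16 h at 37C, and viability was read as cellular ATP by CellTiter-Glo luminescence.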
# [8] = TOX21_PR_LUC_Followup_Agonist_viability: Viability Assessment in the Tox21 HEK293 Progesterone Receptor (PR) Agonism Luciferase Follow-Up Assay (AID 2283941);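 further: loss of signal means cytotoxicity so actives lower viability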
# Outline: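 HEK293-PR-A-luc cells, pre-cultured 5 days in 10% charcoal-stripped FBS, were seeded at 3,000 cells/well, rested 5 h at 37C, then given compound in DMSO for 16 h at 37C. Cellular ATP was read by CellTiter-Glo luminescence; signal loss indicates cytotoxicity.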
# [9] = molecular target: zebrafish Thyroid Hormone Receptor alpha (TRa), thraa (gene 30670) (UniProt Q98867); test: ATG_zfTRa_XSP2: Attagene TRANS-FACTORIAL Multi-Species (XSP1) HepG2 Assay for zebrafish Thyroid Hormone Receptor alpha (TRa) (AID 2283832);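 further: actives raise zebrafish TRa-Gal4 reporter transcript above DMSO baseline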
# Outline: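 HepG2 cells transiently transfected with multiplexed GAL4-UAS reporter units expressing chimeric NR-Gal4 proteins; 24 h after dosing, reporter mRNA measured by RT-PCR, FAM labelling, HpaI digestion and capillary electrophoresis; gain of signal versus DMSO baseline.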
# [10] = ATG_M_61_XSP2: Attagene TRANS-FACTORIAL Multi-Species (XSP2) HepG2 Assay for M61 Transcription Factor (Internal Marker) (AID 2283835; active means hit-call score of the fitted dose curve at least 0.9, where 1 is the maximum; inactive means score below 0.9;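 further: reporter mRNA of an internal background marker read by RT-PCR and capillary electrophoresis; active means a rise in signal above the DMSO baseline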)
# Outline: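 First, HepG2 cells are transfected with reporter units under GAL4-UAS control. Next, chemicals are applied for 24 h. Then total RNA is reverse-transcribed, amplified, fluorescently labelled and sized by capillary electrophoresis, with gain of signal scored against DMSO.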
# [11] = molecular target: zebrafish Thyroid Hormone Receptor beta (TRb), thrb (gene 30607) (UniProt Q9PVE4); test: ATG_zfTRb_XSP2: Attagene TRANS-FACTORIAL Multi-Species (XSP1) HepG2 Assay for zebrafish Thyroid Hormone Receptor beta (TRb) (AID 2283836)
# Outline: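 HepG2 cells transiently transfected with multiplexed GAL4-UAS reporter units expressing chimeric NR-Gal4 proteins; read 24 h after dosing. Reporter mRNA quantified by RT-PCR, 6-FAM labelling, HpaI digest and capillary electrophoresis; gain of signal fitted relative to DMSO.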
# [12] = molecular target: human Thyroid hormone Receptor alpha (TRa), THRA (gene 7067) (UniProt P10827); test: ATG_hTRa_XSP2: Attagene TRANS-FACTORIAL Multi-Species (XSP2) HepG2 Assay for human Thyroid hormone Receptor alpha (TRa) (AID 2283838)
# Outline: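 HepG2 cells transiently transfected with multiplexed GAL4-UAS reporter units and exogenous NR-GAL4 chimeras; 24 h chemical exposure with 3 nM 6-alpha-fluorotestosterone and 1.5 nM norgestrel present. Reporter mRNA measured by RT-PCR, FAM labelling, HpaI digestion, capillary electrophoresis; gain-of-signal versus DMSO.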
# [13] = molecular target: frog Thyroid hormone Receptor alpha (TRa), thra-a (gene 397942) (UniProt P15204); test: ATG_frTRa_XSP2: Attagene TRANS-FACTORIAL Multi-Species (XSP2) HepG2 Assay for frog Thyroid hormone Receptor alpha (TRa) (AID 2283839)
# Outline: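 HepG2 transiently transfected with multiplexed GAL4-UAS reporters driven by frog TRa-Gal4 chimeras; 24 h chemical exposure. Reporter mRNA quantified by RT-PCR, FAM labelling, HpaI digestion and capillary electrophoresis; gain of signal versus DMSO.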
# [14] = molecular target: human Thyroid hormone Receptor beta (TRb), THRB (gene 7068) (UniProt P10828); test: ATG_hTRb_XSP2: Attagene TRANS-FACTORIAL Multi-Species (XSP2) HepG2 Assay for human Thyroid hormone Receptor beta (TRb) (AID 2283840);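 further: actives raise reporter mRNA so potency reflects agonist-like gain of signal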
# Outline: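 HepG2 transiently transfected with a multi-species panel including a human TRb–Gal4 chimera driving Gal4-UAS reporters; medium contained 3 nM 6-alpha-fluorotestosterone and 1.5 nM norgestrel. 24 h dosing; RT-PCR/capillary electrophoresis readout; positive-direction fit vs DMSO.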
# [15] = molecular target: Thyroid hormone receptor alpha (Rattus norvegicus) + Thyroid hormone receptor beta (Rattus norvegicus) (UniProt P18113+P63059); test: TOX21_TR_LUC_GH3_Agonist_Followup: Tox21 GH3 Thyroid Hormone Receptor Agonism Luciferase Follow-Up Assay (AID 2283939)
# Outline: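 Rat GH3 cells (1,500/well) in serum-free assay medium, treated with 15-point series, 92 uM to 5 nM final, for 24 h at 37C. Luciferase via ONE-Glo luminescence; gain of signal fitted against DMSO, T3 positive control.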
# Sequence of PGR (gene 5241) (P06401 whole entry, looked up): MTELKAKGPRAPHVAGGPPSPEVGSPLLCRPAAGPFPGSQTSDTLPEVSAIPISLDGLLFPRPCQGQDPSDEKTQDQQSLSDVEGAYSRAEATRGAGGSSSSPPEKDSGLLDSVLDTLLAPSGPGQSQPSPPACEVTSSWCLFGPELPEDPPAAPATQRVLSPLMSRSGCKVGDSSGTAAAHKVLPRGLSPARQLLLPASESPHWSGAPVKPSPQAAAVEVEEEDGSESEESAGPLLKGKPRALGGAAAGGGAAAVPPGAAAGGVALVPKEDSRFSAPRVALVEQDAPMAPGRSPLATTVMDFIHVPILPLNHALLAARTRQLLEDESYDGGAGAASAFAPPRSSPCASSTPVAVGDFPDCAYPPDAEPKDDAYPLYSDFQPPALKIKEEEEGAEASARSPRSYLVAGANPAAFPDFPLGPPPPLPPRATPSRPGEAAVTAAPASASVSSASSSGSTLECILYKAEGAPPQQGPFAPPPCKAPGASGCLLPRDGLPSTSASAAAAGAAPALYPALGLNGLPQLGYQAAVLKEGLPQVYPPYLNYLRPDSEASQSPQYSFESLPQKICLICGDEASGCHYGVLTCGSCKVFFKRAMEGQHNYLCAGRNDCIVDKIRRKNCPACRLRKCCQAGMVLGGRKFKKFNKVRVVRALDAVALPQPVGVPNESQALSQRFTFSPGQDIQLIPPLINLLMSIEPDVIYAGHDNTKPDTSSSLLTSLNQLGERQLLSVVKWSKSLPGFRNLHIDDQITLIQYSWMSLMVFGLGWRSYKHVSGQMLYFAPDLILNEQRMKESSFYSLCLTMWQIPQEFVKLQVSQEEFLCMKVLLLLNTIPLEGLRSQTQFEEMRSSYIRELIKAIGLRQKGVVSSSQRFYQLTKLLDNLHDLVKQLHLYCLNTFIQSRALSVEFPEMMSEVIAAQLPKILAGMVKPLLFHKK
# Sequence of zebrafish Thyroid Hormone Receptor alpha (TRa), thraa (gene 30670) (Q98867 whole entry, looked up, the tested form may be a part): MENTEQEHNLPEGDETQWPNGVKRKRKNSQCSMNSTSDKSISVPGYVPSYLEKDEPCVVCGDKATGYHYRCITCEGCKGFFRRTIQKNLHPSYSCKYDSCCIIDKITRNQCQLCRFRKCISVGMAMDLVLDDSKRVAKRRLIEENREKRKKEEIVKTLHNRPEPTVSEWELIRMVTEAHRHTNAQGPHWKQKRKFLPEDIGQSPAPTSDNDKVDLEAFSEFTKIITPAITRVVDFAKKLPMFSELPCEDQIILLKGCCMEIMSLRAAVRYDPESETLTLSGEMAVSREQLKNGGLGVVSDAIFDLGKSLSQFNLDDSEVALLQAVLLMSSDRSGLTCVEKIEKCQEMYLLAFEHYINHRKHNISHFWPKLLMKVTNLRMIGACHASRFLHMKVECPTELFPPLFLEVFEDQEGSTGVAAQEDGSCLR
# Sequence of zebrafish Thyroid Hormone Receptor beta (TRb), thrb (gene 30607) (Q9PVE4 whole entry, looked up, the tested form may be a part): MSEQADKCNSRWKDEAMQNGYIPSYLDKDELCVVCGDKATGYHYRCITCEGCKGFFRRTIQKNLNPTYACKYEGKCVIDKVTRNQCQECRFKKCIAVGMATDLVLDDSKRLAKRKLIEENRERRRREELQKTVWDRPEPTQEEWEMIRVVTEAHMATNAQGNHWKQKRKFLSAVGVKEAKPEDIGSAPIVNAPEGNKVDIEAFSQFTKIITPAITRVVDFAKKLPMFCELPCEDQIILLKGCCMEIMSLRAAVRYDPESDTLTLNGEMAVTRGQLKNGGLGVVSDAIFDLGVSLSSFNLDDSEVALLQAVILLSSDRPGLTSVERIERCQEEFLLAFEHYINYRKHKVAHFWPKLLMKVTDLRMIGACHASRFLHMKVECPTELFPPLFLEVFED
# Sequence of frog Thyroid hormone Receptor alpha (TRa), thra-a (gene 397942) (P15204 whole entry, looked up, the tested form may be a part): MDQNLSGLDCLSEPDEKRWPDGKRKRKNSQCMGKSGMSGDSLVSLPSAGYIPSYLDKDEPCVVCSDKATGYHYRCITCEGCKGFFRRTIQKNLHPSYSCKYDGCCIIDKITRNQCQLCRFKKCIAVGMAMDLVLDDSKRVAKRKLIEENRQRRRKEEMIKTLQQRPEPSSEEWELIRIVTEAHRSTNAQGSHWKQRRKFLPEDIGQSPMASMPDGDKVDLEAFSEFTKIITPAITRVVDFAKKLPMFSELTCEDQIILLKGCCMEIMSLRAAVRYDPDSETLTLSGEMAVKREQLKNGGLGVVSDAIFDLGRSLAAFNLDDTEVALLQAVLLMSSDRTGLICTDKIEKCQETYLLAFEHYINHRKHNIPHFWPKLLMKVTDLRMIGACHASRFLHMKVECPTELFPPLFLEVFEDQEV
# Sequence of Thyroid hormone receptor alpha (Rattus norvegicus) + Thyroid hormone receptor beta (Rattus norvegicus) (P63059 whole entry, looked up): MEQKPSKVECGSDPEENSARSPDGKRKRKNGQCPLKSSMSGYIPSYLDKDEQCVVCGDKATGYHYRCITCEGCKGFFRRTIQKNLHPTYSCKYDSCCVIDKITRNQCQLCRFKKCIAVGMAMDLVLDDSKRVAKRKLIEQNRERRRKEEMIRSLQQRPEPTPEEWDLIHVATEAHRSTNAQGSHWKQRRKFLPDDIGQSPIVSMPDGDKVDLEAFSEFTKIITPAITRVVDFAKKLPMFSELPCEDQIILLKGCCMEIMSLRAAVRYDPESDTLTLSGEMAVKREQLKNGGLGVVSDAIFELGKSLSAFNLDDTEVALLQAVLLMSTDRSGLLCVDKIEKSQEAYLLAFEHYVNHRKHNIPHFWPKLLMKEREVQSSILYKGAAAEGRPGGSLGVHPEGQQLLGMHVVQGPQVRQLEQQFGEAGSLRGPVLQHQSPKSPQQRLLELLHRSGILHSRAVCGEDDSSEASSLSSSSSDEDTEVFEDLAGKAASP
# Sequence of Thyroid hormone receptor alpha (Rattus norvegicus) + Thyroid hormone receptor beta (Rattus norvegicus) (P18113 whole entry, looked up): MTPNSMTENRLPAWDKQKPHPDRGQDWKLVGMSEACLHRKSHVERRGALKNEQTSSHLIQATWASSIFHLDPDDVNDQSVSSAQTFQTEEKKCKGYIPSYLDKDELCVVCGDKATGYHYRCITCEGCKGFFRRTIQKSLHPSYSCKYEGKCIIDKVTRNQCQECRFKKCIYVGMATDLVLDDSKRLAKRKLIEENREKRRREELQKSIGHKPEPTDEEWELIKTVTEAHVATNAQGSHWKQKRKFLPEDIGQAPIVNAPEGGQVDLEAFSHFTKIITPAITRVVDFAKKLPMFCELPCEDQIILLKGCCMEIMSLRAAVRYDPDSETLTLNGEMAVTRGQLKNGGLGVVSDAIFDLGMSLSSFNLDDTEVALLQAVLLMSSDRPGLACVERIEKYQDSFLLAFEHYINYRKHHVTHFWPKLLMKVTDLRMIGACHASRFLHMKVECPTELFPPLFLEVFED
# Sequence of human Thyroid hormone Receptor alpha (TRa), THRA (gene 7067) (P10827 whole entry, looked up, the tested form may be a part): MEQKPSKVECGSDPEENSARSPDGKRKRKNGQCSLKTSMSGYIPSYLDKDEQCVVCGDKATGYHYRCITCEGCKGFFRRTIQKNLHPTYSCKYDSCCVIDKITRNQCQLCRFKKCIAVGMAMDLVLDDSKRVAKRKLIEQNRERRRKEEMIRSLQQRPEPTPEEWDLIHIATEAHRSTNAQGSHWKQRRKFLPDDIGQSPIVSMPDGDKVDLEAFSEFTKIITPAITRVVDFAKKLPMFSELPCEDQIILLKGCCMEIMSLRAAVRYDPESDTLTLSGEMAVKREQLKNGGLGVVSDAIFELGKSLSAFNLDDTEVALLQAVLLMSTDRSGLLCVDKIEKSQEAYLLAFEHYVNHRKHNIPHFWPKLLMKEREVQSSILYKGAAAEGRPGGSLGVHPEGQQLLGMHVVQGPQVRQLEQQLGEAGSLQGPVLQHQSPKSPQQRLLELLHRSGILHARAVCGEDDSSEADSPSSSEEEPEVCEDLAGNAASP
# Sequence of human Thyroid hormone Receptor beta (TRb), THRB (gene 7068) (P10828 whole entry, looked up, the tested form may be a part): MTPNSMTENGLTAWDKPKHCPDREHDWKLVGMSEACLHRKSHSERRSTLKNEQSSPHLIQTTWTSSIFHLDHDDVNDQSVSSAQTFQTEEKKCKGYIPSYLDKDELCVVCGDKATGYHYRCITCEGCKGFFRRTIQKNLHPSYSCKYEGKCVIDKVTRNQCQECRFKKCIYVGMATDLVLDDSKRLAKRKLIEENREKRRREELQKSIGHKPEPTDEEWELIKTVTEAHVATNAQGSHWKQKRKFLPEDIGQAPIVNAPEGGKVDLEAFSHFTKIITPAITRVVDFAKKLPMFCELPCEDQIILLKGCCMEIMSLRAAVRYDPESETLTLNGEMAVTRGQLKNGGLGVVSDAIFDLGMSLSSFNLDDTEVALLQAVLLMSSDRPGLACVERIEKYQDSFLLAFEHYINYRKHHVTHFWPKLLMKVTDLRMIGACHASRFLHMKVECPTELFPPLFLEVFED
smiles,measurement,setting,value
CCOC(=O)Cc1cccc2ccccc12,outcome,[1],inactive
same,outcome,[2],inactive
C#CC1(O)CC[C@H]2[C@@H]3CCC4=CCCC[C@@H]4[C@H]3CC[C@@]21C (some centres undefined),outcome,[3],inactive
same,outcome,[4],inactive
same,outcome,[5],inactive
same,AC50,[6],23.9 µM (active)
same,outcome,[7],inactive
same,AC50,[8],72.7 µM (active)
O=C(c1ccc(O)cc1)c1ccc(O)cc1O,outcome,[9],inactive
same,outcome,[10],inactive
same,outcome,[11],inactive
same,outcome,[12],inactive
same,outcome,[13],inactive
same,outcome,[14],inactive
CCC(=O)Oc1ccc(/C(CC)=C(\CC)c2ccc(OC(=O)CC)cc2)cc1,AC50,[3],9.26 µM (active)
same,outcome,[4],inactive
same,outcome,[5],inactive
same,AC50,[6],16.5 µM (active)
same,outcome,[7],inactive
same,outcome,[8],inactive
CN(C)c1ccc(C(=N)c2ccc(N(C)C)cc2)cc1,AC50,[1],19.8 µM (active)
same,outcome,[2],inactive
CCOC(=O)c1ccccc1C(=C1C=C(Br)C(=O)C(Br)=C1)c1cc(Br)c(O)c(Br)c1,AC50,[3],24.5 µM (active)
same,outcome,[4],inactive
same,outcome,[5],inactive
same,AC50,[6],28.9 µM (active)
same,outcome,[7],inactive
same,outcome,[8],inactive
c1ccc2c(c1)ccc1cc3c(ccc4ccccc43)cc12,outcome,[1],inactive
same,outcome,[2],inactive
CO[Si](OC)(OC)c1ccccc1,outcome,[1],inactive
same,outcome,[2],inactive
CC(=O)[C@H]1[C@H](C#N)C[C@H]2[C@@H]3CC=C4C[C@@H](O)CC[C@]4(C)[C@H]3CC[C@@]21C,AC50,[3],19.2 µM (active)
same,outcome,[4],inactive
same,outcome,[5],inactive
same,outcome,[6],inactive
same,outcome,[8],inactive
CCCCCCC(O)CO (centres undefined),outcome,[15],inactive
C1CN(SSN2CCOCC2)CCO1,outcome,[2],inactive
O=C(C=Cc1ccccc1)OCc1ccccc1,outcome,[1],inactive
same,outcome,[2],inactive
CCCCCCCC[N+](C)(CCCCCCCC)CCCCCCCC,AC50,[1],10.4 µM (active)
same,AC50,[2],50 µM (active)
C[C@]12CCC(=O)C=C1CC[C@@H]1[C@@H]2C(=O)C[C@@]2(C)[C@H]1CC[C@]2(O)C(=O)CO,outcome,[3],inactive
same,outcome,[4],inactive
same,outcome,[5],inactive
same,outcome,[6],inactive
CC/C=C\C/C=C\C/C=C\CCCCCCCC(=O)O,outcome,[1],inactive
same,outcome,[2],inactive
